Source: PubChem
EPAC1 ag val – validation of human EPAC1 agonists | O95398 | EPAC1 Rap1b BODIPY-GDP exchange, fluorescence | Potency, µM, most hits filed as activators | actives 1% (n = 16,000) | AID 1645883; note: nearly all actives have a fitted effect of over 70% in size
Target sequence (O95398 whole entry, looked up): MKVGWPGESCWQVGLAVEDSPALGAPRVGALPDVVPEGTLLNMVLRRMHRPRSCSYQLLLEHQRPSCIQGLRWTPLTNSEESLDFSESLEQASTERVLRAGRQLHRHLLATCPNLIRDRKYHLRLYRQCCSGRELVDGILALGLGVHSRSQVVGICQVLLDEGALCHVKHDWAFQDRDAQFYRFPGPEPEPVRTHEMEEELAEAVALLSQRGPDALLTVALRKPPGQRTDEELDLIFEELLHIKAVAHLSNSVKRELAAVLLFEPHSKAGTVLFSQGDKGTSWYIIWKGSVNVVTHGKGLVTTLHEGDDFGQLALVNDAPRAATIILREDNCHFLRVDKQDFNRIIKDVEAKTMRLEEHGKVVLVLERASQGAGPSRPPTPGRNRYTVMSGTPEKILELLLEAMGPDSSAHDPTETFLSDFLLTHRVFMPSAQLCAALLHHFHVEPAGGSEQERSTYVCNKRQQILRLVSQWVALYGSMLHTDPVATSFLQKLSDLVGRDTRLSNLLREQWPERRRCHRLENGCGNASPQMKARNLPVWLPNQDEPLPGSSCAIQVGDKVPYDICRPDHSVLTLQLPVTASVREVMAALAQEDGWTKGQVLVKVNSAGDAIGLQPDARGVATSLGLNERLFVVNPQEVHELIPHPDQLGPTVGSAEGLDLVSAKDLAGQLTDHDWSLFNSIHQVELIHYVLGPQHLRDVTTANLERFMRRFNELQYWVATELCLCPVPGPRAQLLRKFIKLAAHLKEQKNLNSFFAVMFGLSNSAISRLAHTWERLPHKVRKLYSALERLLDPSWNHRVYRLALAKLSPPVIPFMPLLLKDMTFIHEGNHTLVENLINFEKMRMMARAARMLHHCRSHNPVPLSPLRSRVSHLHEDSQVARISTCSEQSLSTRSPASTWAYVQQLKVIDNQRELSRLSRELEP
EPAC2 antag – human EPAC2 antagonism, validation | actives 1.7% (n = 16,000) | Q8WZA2 | Potency, µM (doses to about 112 µM), most hits filed as inhibitors | AID 1645886 | EPAC2 Rap1B BODIPY-GDP exchange, fluorescence; note: nearly all actives have a fitted effect of over 40% in size
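Fluorescent exchange read-out: 100 nM EPAC2 with 250 nM RAP1B–BODIPY-GDP and 50 uM GDP; BODIPY-GDP release lowers fluorescence. Read at 480/540 nm every 5 min for 30 min at room temperature; normalized to 6.5 mM cAMP.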
Hits are given with their value; 0 = inactive; ? = inconclusive; ! = not active in a repeat; [ ] = remark or other dose. Sampled rows, rich in hits. Any-hit rate of the full collection: about 2.9%. Calls come from the whole dose curve; as a rule, active = well fitted curve in the direction sought with a large enough effect; inconclusive = small, poorly fitted or top-dose-only effect, or another doubt; inactive = no such curve, though single readings can be large; an effect the other way counts as inactive or inconclusive.

SMILES	EPAC1 ag val	EPAC2 antag
NC(Cc1cc(O)c(O)cc1O)C(=O)O (centres undefined)	0	13µM
CCCN(CCC)c1c([N+](=O)[O-])cc(S(N)(=O)=O)cc1[N+](=O)[O-]	0	40µM
CCCCCCCCCc1ccc(O)cc1	?	45µM
C[C@H]1[C@H]2Cc3ccc(O)cc3[C@]1(C)CCN2CCc1ccccc1	0	0
N#CC(C#N)=Cc1cc(O)c(O)c(O)c1	0	89µM!
CCCCN(CC)c1c([N+](=O)[O-])cc(C(F)(F)F)cc1[N+](=O)[O-]	?	0
COc1cc2occc2c2oc(=O)ccc12	?	0
OC[C@@H](O)[C@H]1O[C@@H]2O[C@@H](C(Cl)(Cl)Cl)O[C@@H]2[C@H]1O	0	0
CC[C@]1(O)CC(O[C@@H]2CC(N(C)C)C(O)C(C)O2)c2c(cc3c(c2O)C(=O)c2c(O)cccc2C3=O)C1C(=O)OC (some centres undefined)	?	0
O=S(=O)(O)C(F)(F)C(F)(F)C(F)(F)C(F)(F)C(F)(F)C(F)(F)C(F)(F)C(F)(F)F	0	100µM
CCCCCCCCCC(CC)c1ccc(S(=O)(=O)O)cc1 (centres undefined)	0	56µM!
C[C@]12CC[C@H]3[C@@H](CCC4=CC(=O)CC[C@@]43C)[C@@H]1CC[C@H]2O	0	0
Cc1ccc2c(c1)[C@]13CCCC[C@@H]1[C@H](C2)N(C)CC3	0	0
O=C(O)COc1ccc(Cl)cc1Cl	0	0
Cc1c(C(=O)c2cccc3ccccc23)c2cccc3c2n1[C@H](CN1CCOCC1)CO3	?	0
C=C[C@H]1CN2CC[C@H]1C[C@H]2[C@H](OC(=O)OCC)c1ccnc2ccc(OC)cc12	0	0
Cc1ccccc1-n1c(CF)nc2ccc(N)cc2c1=O	0	0
CCOC(=O)[C@]12Cc3ccsc3[C@H]1N(Cc1ccccc1)C(=O)c1ccccc12	?	56µM
Oc1cc[c]([Hg][Cl])cc1	0	0
CN[C@@]1(c2ccccc2Cl)CCCCC1=O	0	0
CCCCCCCCCC[N+](C)(C)CCCCCCCCCC	0	0
O=c1[nH]cc(N(CCCl)CCCl)c(=O)[nH]1	0	71µM
COc1ccc(CCN)cc1O	0	0
O=C1CN=C(c2ccccc2)c2cc(Cl)ccc2N1CC1CC1	0	22µM
CC(C)[C@H]1C(=O)N2CCC[C@H]2[C@]2(O)O[C@](NC(=O)[C@@H]3C[C@@H]4c5cccc6[nH]cc(c56)C[C@H]4N(C)C3)(C(C)C)C(=O)N12	0	0
SMILES	EPAC1 ag val	EPAC2 antag
OC[C@@H](O)[C@H]1O[C@@H]2O[C@H](C(Cl)(Cl)Cl)O[C@@H]2[C@H]1O	0	0
CC(=O)O[C@H]1C[C@H](O[C@H]2[C@@H](O)C[C@H](O[C@H]3[C@@H](O)C[C@H](O[C@H]4CC[C@@]5(C)[C@H](CC[C@@H]6[C@@H]5C[C@@H](O)[C@]5(C)[C@@H](C7=CC(=O)OC7)CC[C@]65O)C4)O[C@@H]3C)O[C@@H]2C)O[C@H](C)[C@H]1O[C@@H]1O[C@H](CO)[C@@H](O)[C@H](O)[C@H]1O	0	0
CCC/C=C/C=C/C(=O)O[C@H]1/C(=C/C(=O)OC)C[C@H]2C[C@H]([C@@H](C)O)OC(=O)C[C@H](O)C[C@@H]3C[C@H](OC(C)=O)C(C)(C)[C@](O)(C[C@@H]4C/C(=C/C(=O)OC)C[C@H](/C=C/C(C)(C)[C@]1(O)O2)O4)O3	0	0
NCCc1cc(O)c(O)cc1O	112µM	0
N#CC(C#N)=NNc1ccc(OC(F)(F)F)cc1	0	40µM
CCCCCCC(=O)O[C@H]1CC[C@H]2[C@@H]3CC[C@H]4CC(=O)C=C(C)[C@]4(C)[C@H]3CC[C@]12C	0	0
CCC(OC(C)=O)C(CC(C)NC)(c1ccccc1)c1ccccc1 (centres undefined)	0	0
CC1(C)[C@H](C=C(Cl)Cl)[C@H]1C(=O)OCc1c(F)c(F)cc(F)c1F	0	0
CCC(=O)O[C@H]1[C@@H](N2CCCCC2)C[C@H]2[C@@H]3CC[C@H]4C[C@H](OC(C)=O)[C@@H](N5CCCCC5)C[C@]4(C)[C@H]3CC[C@@]21C	0	0
CCCC[C@H]1C(=O)O[C@H](C)[C@H](NC(=O)c2cccc(NC=O)c2OC)C(=O)O[C@@H](C)[C@@H]1OC(=O)CC(C)C	0	?
Oc1c(Cl)c(Cl)c(Cl)c(Cl)c1Cl	0	14µM
Cl.Cl.Cl.Cl.Cl.Cl.N.N.N.N.NNNNN.NNNNN.O.O.[Ru].[Ru].[Ru]	0	56µM
COc1ccc2c3c1O[C@H]1[C@@H](O)C=C[C@H]4[C@@H](C2)N(C)CC[C@@]341	0	0
C[C@@]1(CO)[C@H](O)CC[C@@]2(C)[C@H]1CC[C@H]1C[C@@H]3C[C@@]12CC[C@]3(O)CO	0	63µM
NC[C@H](CS(=O)(=O)O)c1ccc(Cl)cc1	0	0
C[C@H]1[C@@H]2Cc3ccc(O)cc3[C@@]1(C)CCN2C	0	0
O=C(O)c1ccccc1-c1c2cc(Br)c(=O)cc-2oc2[c]([Hg])c(O)c(Br)cc12	?	0
